Results on 13 compounds are retold here after PubChem BioAssay.

Assay [1] is described as follows: optical density shifts of acrAB sulA E. coli – strain DRC41, OD650, 48 h, E. coli filamentation inducer project, primary screen (AID 1152).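 Also: E. coli MC1000 strain DRC41 lacking acrAB efflux pump and sulA.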 Particulars: higher = more signal, called active from +8 up or from −8 down.
Assay [2] is described as follows: probe aLefty1 binding on compound microarray – biochemical, small-molecule microarray, 635/667 nm fluorescence, primary screen (AID 1153).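 Also: score merges spot fluorescence with signal-to-noise ratio from the scanned slide images.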 The following applies: higher = more signal.
The nature of assay [3]: plasmodial surface anion channel blockers, osmotic lysis – cell-based, P. falciparum Indochina, OD700, 1 h, primary screen (AID 1154). Particulars: P. falciparum Indochina infected RBC osmotic lysis, higher = more signal, called active from +8 up or from −8 down.
Assay [4] can be described thus: plasmodial surface anion channel blockers, osmotic lysis – cell-based, P. falciparum Indochina, OD700, 2 h, primary screen (AID 1155).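 Also: lysis reports solute entry through the parasite surface anion channel PSAC.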 The following applies: P. falciparum Indochina infected erythrocytes, higher = more signal, called active from +8 up or from −8 down.
A short description of assay [5]: changes in parasitized red cell lysis, either direction – P. falciparum Indochina, OD700, 3 h, PSAC antagonist project, primary screen (AID 1156). Particulars: P. falciparum-infected erythrocytes, osmotic lysis, higher = more signal, called active from +8 up or from −8 down.
Assay [6] is described as follows: plasmodial surface anion channel blockers, osmotic lysis – cell-based, P. falciparum Indochina, OD700, 18 h, primary screen (AID 1157). The following applies: P. falciparum Indochina infected erythrocytes, osmotic lysis OD700, 18 h; higher = more signal, called active from +8 up or from −8 down.
Assay [7] can be described thus: S6 kinase pathway phospho-S6 level changes – cell-based, A549, cytoblot, luminescence, serum-stimulated, primary screen (AID 1158).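 Also: serum-stimulated A549 lung adenocarcinoma cells; signal is phosphorylated S6 detected by cytoblot immunostaining with HRP secondary.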 The following applies: 5 h, higher = more signal.
Assay [8] concerns the target NADPH oxidase 2 (Homo sapiens) (UniProt P04839). As to the kind of experiment: compounds shifting NOX2 Amplex Red fluorescence – cell-based, HEK293-NOX2, PMA-stimulated, NOX inhibitor project, primary screen (AID 1159). Also: test concentration not given here. Particulars: 45 min, higher = more signal, called active from +8 up or from −8 down.
For assay [9], the target named is NADPH oxidase 4 (Homo sapiens) (UniProt Q9NPH5). Kind of assay: compounds shifting NOX4 Amplex Red fluorescence – cell-based, HEK293-NOX4, tetracycline-induced, NOX inhibitor project, primary screen (AID 1160). Particulars: HEK293-NOX4, Amplex Red H2O2 fluorescence, 45 min; higher = more signal, called active from +8 up or from −8 down.
In assay [10] the target is NADPH oxidase 5 (Homo sapiens) (UniProt Q96PH1). As to the kind of experiment: compounds shifting NOX5 Amplex Red fluorescence – cell-based, HEK293-NOX5, NOX inhibitor project, primary screen (AID 1161). Particulars: HEK293-NOX5, ionomycin, 45 min, higher = more signal.

Each structure is given as a SMILES string. Activity calls are given as the source filed them.

Sequence of NADPH oxidase 5 (Homo sapiens) (Q96PH1 whole entry, looked up): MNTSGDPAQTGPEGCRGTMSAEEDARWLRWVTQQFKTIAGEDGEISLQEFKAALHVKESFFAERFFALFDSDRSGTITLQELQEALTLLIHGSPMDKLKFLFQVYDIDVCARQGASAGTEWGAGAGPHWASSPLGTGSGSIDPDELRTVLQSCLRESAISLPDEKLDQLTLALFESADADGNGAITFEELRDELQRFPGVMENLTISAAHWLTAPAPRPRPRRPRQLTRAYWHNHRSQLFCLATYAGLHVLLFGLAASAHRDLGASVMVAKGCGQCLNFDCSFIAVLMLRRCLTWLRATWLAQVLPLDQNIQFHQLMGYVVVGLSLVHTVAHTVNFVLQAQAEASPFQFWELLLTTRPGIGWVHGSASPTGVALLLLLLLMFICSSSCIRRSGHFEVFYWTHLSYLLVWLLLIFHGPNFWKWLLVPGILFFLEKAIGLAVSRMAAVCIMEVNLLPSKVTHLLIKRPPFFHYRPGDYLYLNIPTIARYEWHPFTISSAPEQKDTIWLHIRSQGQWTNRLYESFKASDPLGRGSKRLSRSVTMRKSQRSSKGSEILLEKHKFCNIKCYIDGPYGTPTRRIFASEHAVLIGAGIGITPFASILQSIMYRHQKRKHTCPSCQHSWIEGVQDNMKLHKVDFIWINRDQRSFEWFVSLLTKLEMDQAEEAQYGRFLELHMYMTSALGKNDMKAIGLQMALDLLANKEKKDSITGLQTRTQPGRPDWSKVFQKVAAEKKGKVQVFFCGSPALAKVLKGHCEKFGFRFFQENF
Sequence of NADPH oxidase 2 (Homo sapiens) (P04839 whole entry, looked up): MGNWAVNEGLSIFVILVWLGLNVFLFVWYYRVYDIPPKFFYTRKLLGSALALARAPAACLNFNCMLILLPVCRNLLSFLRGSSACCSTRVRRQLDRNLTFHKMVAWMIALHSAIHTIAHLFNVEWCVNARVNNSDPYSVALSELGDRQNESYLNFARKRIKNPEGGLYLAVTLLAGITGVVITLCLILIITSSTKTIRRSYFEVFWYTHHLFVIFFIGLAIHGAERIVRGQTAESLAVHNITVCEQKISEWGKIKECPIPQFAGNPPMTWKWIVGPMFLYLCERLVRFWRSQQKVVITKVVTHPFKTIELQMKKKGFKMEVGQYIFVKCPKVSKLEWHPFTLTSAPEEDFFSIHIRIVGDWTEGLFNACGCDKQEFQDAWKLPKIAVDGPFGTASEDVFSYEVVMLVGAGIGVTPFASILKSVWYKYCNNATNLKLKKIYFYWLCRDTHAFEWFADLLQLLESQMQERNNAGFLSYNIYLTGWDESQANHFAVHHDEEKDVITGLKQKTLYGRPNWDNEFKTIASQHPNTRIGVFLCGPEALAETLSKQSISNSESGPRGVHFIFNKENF
Sequence of NADPH oxidase 4 (Homo sapiens) (Q9NPH5 whole entry, looked up): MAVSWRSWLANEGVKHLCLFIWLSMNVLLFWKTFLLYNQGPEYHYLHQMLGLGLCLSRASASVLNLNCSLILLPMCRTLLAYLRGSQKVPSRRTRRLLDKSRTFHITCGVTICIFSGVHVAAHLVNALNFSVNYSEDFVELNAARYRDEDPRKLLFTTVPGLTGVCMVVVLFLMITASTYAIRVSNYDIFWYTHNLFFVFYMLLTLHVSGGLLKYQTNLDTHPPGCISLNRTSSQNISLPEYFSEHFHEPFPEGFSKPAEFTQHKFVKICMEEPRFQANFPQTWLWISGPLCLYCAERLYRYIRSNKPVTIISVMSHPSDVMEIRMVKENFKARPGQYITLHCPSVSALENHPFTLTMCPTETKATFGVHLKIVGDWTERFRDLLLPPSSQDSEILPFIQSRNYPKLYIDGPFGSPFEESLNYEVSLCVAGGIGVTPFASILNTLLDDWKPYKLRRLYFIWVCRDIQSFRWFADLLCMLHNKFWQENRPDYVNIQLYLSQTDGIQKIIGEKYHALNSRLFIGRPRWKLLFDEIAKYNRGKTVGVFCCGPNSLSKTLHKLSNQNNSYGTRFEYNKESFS

As for `C#CCN(C(/C=C/c1ccccc1)CO)C(C(=O)O)c1ccccc1` (stereo not given), the z-score in [1] was 1.86 (inactive); in assay [3], 0.175 (inactive); in assay [4] it was -1.57 (inactive); in assay [5] it was -0.168 (inactive); in assay [6] it was -2.09 (inactive); in assay [7], 1.81. Further, the z-score in assay [8] was -0.269 (inactive); in assay [9] it was -0.46 (inactive); in [10], -0.191. The composite z-score in [2] is -0.319.

Regarding `CCOC(=O)C[C@H]1[C@H](OC(=O)c2ccc(C(=O)c3ccccc3)cc2)[C@@H](NC(=O)C2CCCCC2)c2cc(OCCCO)ccc2N1C(=O)c1ccccc1`, the z-score in assay [1] is -1.01 (inactive); in assay [3], 1.31 (inactive); in assay [4], -0.889 (inactive); in assay [5] it was -0.562 (inactive); in assay [6] it was -0.23 (inactive); in assay [7] it was -0.0118. Further, the results for the z-score in assay [8], in [9] and in assay [10] were 0.469 (inactive), 1.26 (inactive) and 1.77, respectively. Also, the composite z-score in assay [2] worked out at 0.315.

Turning to `CCOc1cc(C(O)C2C=CC3C(=O)N(c4ccccc4)C(=O)C3N2Nc2ccc([N+](=O)[O-])cc2)ccc1O` (stereo not given), the z-score in [1] was -1.48 (inactive); in assay [3], 14.3 (active); in [4] it was 1.52 (inactive); in [5] it was 0.839 (inactive); in assay [6] it was 0.557 (inactive); in assay [7], -0.77. Further, the z-score in [8] is -3.36 (inactive); in [9], -4.89 (inactive); in assay [10], -4.11. The composite z-score in assay [2] is -0.0011.

On to `Cc1cc(C)c(C(O)C2C=CC3C(=O)N(c4ccccc4)C(=O)C3N2Nc2ccc(C#N)cc2)c(C)c1` (stereo not given), for which the z-score is -0.197 (inactive) in [1]; 7.4 (inactive) in [3]; 1.27 (inactive) in assay [4]; 0.742 (inactive) in [5]; 1.27 (inactive) in assay [6]; -0.649 in assay [7]. Moreover, the z-score in assay [8] was 0.0492 (inactive); in assay [9], -2.68 (inactive); in assay [10] it was -2.1. Further, the composite z-score in assay [2] was determined as 0.938.

On to `COc1ccc([Si](C)(C)[C@H]2[C@H](CCn3cc(CCO)nn3)O[C@@]3(C(=O)N(Cc4ccc(N5CCOC5=O)cc4)c4ccccc43)[C@@H]2C)cc1`, for which the z-score in assay [1] was 0.176 (inactive); in assay [3] it was 33.4 (active); in assay [4], 34.8 (active); in [5] it was 2.62 (inactive); in assay [6], 6.01 (inactive); in assay [7] it was 0.711. The z-score is -0.564 (inactive) in assay [8], 2.16 (inactive) in [9] and -0.419 in assay [10]. This compound returned a composite z-score in assay [2] of 0.308.

As for `O=C1OCCC/C=C\[C@H]2OC34C=CCN(Cn5nnc6ccccc65)C(=O)[C@H]3N(CCCCCO)C(=O)[C@@H]4C12` (stereo not given in full), the z-score in assay [1] was 0.246 (inactive); in [3], 2.6 (inactive); in [4], 0.0767 (inactive); in assay [5] it was -0.212 (inactive); in assay [6] it was 0.479 (inactive); in [7], -0.339. In addition, the z-score is 0.871 (inactive) in assay [8], -0.167 (inactive) in assay [9] and 1.15 in [10]. The compound also showed a composite z-score in assay [2] of 0.278.

Consider `CN1C(=O)C2C(C1=O)C1C=C(CCCO)C2C(c2cccs2)N1C` (stereo not given), for which the z-score in [1] was 0.325 (inactive); in assay [3] it was 1.52 (inactive); in assay [4], 0.326 (inactive); in assay [5], 1.31 (inactive); in [6] it was 0.181 (inactive); in [7], -0.519. Further, the z-score was 0.108 (inactive) in assay [8], 0.378 (inactive) in [9] and 1.22 in [10]. In addition, the composite z-score in assay [2] was -0.274.

Turning to `COc1cc2c(cc1OC)CN(C(=O)[C@@H]1[C@H]3C(=O)O[C@H](c4ccccc4)[C@H](c4ccccc4)N3[C@H](c3ccccc3OCCO)[C@@]13C(=O)Nc1ccc(C#CCNC(N)=O)cc13)CC2`, the z-score in assay [1] was 0.97 (inactive); in assay [3], 1.14 (inactive); in assay [4], -0.45 (inactive); in assay [5], 0.333 (inactive); in assay [6], -2.15 (inactive); in assay [7], 3.09. Moreover, the values for the z-score in assay [8], in assay [9] and in [10] were 1.24 (inactive), 0.964 (inactive) and -0.0555, respectively. Besides, the composite z-score in assay [2] was 0.882.

For `O=C1OCCC=C[C@H]2OC34C=CCN(Cc5ccccc5)C(=O)[C@H]3N(CCCCCCO)C(=O)[C@@H]4C12` (stereo not given in full), the z-score in assay [1] was 1.12 (inactive); in assay [3] it was 0.944 (inactive); in assay [4], 0.396 (inactive); in assay [5], 0.884 (inactive); in [6] it was 0.43 (inactive); in assay [7], 1.2. In addition, the z-score in assay [8] was 1.11 (inactive); in assay [9], 0.0473 (inactive); in assay [10] it was 1.97. In assay [2], the composite z-score is -0.0831.

Turning to `N[C@@H](Cc1ccccc1)Cn1cc(-c2ccccc2)nn1`, the z-score in [1] is -2.54 (inactive); in [3], 5.12 (inactive); in [4], 0.745 (inactive); in assay [5], 0.0287 (inactive); in [6], 0.53 (inactive); in [7], -0.209. Further, the z-score in [8] was 0.659 (inactive); in assay [9] it was 0.45 (inactive); in [10], 0.448. Also, the composite z-score in assay [2] was found to be 0.271.

As to `CC(C)c1ccc(NN2C(C(O)c3c(F)cccc3Cl)C=CC3C(=O)N(c4ccccc4)C(=O)C32)cc1` (stereo not given), the z-score is -2.03 (inactive) in assay [1]; 2.86 (inactive) in [3]; 1.18 (inactive) in assay [4]; 1.12 (inactive) in assay [5]; 1.02 (inactive) in assay [6]; -1.02 in assay [7]. For the same compound, the z-score was -1.38 (inactive) in assay [8], -5.38 (inactive) in [9] and -4.14 in [10]. In [2], this compound had a composite z-score of 1.22.

As for `CCCN1C(=O)[C@]2(COC(c3ccc(OCCCO)cc3)=N2)Cc2ccccc21`, the z-score is -0.516 (inactive) in assay [1]; 16.9 (active) in [3]; 2.23 (inactive) in assay [4]; 2.31 (inactive) in [5]; 0.741 (inactive) in [6]; -0.0824 in assay [7]. The z-score in assay [8] is -0.248 (inactive); in [9], -0.0403 (inactive); in assay [10] it was -1.42. The same compound displayed a composite z-score in assay [2] of 0.0927.

On to `Cc1ccc(S[C@]2(C(=O)NC3CC3)CC(=O)N(C3CCCCC3)[C@@H]2c2ccc(CO)cc2I)cc1`, for which the z-score was 0.639 (inactive) in assay [1]; 6.07 (inactive) in assay [3]; 0.898 (inactive) in assay [4]; -0.0504 (inactive) in assay [5]; 0.427 (inactive) in assay [6]; -0.208 in assay [7]. Also, the z-score is 0.655 (inactive) in assay [8], -0.194 (inactive) in [9] and 1.38 in [10]. The compound also registered a composite z-score in assay [2] of 0.112.
